Test results reported in PubChem BioAssay (NCATS).
Records with an inconclusive call do not appear. Calls of active or inactive are those of the source. Calls come from the whole dose curve; as a rule, active = well fitted curve in the direction sought with a large enough effect; inconclusive = small, poorly fitted or top-dose-only effect, or another doubt; inactive = no such curve, though single readings can be large; an effect the other way counts as inactive or inconclusive.

Key:
[1] = Quantitative highthroughput screen to assess conditional lethalithy of NOMO1 cells grown in RPMI1640 with dialyzed fetal bovine serum (RPMI+ds) (AID 1963877); details: NOMO1 in RPMI+dialyzed FBS viability, ATP luminescence, 48 h; series mostly up to 45.8 µM; note: nearly all actives have a fitted effect of over 30% in size; note: potency is the fitted concentration of half-maximal effect;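 for viability: 100% = DMSO control wells and 0% = empty wells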
Outline: (§1)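 Each medium arm—HPLM with 10% dialyzed FBS, or RPMI1640 with 5 mM glucose and 10% untreated or dialyzed FBS—was screened against an 11-point, 3-fold compound titration for 48 h at 37 °C, with CellTiter-Glo luminescence as endpoint.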

[2] = Quantitative highthroughput screen to assess conditional lethalithy of NOMO1 cells grown in Human Plasma-Like Medium with dialyzed fetal bovine serum (HPLM+ds) (AID 1963878); details: NOMO1 AML cells in HPLM+ds, CellTiter-Glo viability, 48 h; series mostly up to 45.8 µM; note: nearly all actives have a fitted effect of over 35% in size; note: potency is the fitted concentration of half-maximal effect;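 for viability: 100% = DMSO wells and 0% = empty wells on each plate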
Outline: as §1

[3] = Quantitative highthroughput screen to assess conditional lethalithy of P12 Ichikawa cells grown in Human Plasma-Like Medium with dialyzed fetal bovine serum (HPLM+ds) (AID 1963879); details: ATP luminescence, 48 h; Potency: viability; series mostly up to 45.8 µM; note: nearly all actives have a fitted effect of over 35% in size; note: potency is the fitted concentration of half-maximal effect
Outline: as §1

[4] = Quantitative highthroughput screen to assess conditional lethalithy of P12 Ichikawa cells grown in RPMI1640 with dialyzed fetal bovine serum (RPMI+ds) (AID 1963880); details: ATP luminescence, 48 h; Potency: P12-Ichikawa viability; series mostly up to 45.8 µM; note: nearly all actives have a fitted effect of over 35% in size; note: potency is the fitted concentration of half-maximal effect;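 for viability: 100% = DMSO wells and 0% = empty wells on each plate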
Outline: as §1

[5] = Quantitative highthroughput screen to assess conditional lethalithy of P12 Ichikawa cells grown in RPMI1640 with untreated serum (RPMI+s) (AID 1963881); details: ATP luminescence, 48 h; Potency: viability; series mostly up to 45.8 µM; note: nearly all actives have a fitted effect of over 35% in size; note: potency is the fitted concentration of half-maximal effect;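 for viability: 100% = DMSO wells and 0% = empty wells without cells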
Outline: as §1

[6] = Quantitative highthroughput screen to assess conditional lethalithy of SEM cells grown in Human Plasma-Like Medium with dialyzed fetal bovine serum (HPLM+ds) (AID 1963882); details: SEM B-ALL cells in HPLM+ds, CellTiter-Glo viability, 48 h; series mostly up to 45.8 µM; note: nearly all actives have a fitted effect of over 35% in size; note: potency is the fitted concentration of half-maximal effect
Outline: as §1

[7] = Quantitative highthroughput screen to assess conditional lethalithy of SEM cells grown in RPMI1640 with dialyzed fetal bovine serum (RPMI+ds) (AID 1963884); details: SEM B-ALL cells, RPMI+dialyzed FBS, CellTiter-Glo viability, 48 h; series mostly up to 45.8 µM; note: nearly all actives have a fitted effect of over 35% in size; note: potency is the fitted concentration of half-maximal effect;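 for viability: 100% = DMSO control wells and 0% = empty wells without cells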
Outline: as §1

[8] = Cellular viability qHTS for adrenocortical cancer (ACC) cell line SW-13 (AID 1963989); details: SW-13 ACC cells viability, CellTiter-Glo, 48 h; activity (max response): hits give low values;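 note: cells grown in serum-free medium with ITS supplement; % is set by controls: 0 for no effect and ±100 for the full control effect; nearly all actives have a fitted effect of over 65% in size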
Outline: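 Here, serum-free SW-13 cultures were dosed up to 46 uM. Following 48 h, ATP-dependent luminescence (CellTiter-Glo) reported viable cells, and logistic modeling produced IC50 values.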

[9] = Cellular viability qHTS for adrenocortical cancer (ACC) cell line NCI-H295R (AID 1963990); details: CellTiter-Glo ATP luminescence, 48 h; series mostly up to 46.1 µM;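 note: 0% = DMSO only wells and -100% = full killing with cytotoxic reference compound; nearly all actives have a fitted effect of over 60% in size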
Outline: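 Viability of NCI-H295R after 48 h of treatment (final up to 46 uM) measured through cellular ATP luminescence.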

[10] = Quantitative highthroughput screen to assess conditional lethalithy of SEM cells grown in RPMI1640 with unreated serum (RPMI+s) (AID 1963883); details: SEM B-ALL cells, CellTiter-Glo viability, 48 h; series mostly up to 45.8 µM; note: nearly all actives have a fitted effect of over 35% in size; note: potency is the fitted concentration of half-maximal effect;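 for viability: 100% = DMSO wells and 0% = empty wells without cells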
Outline: as §1

[11] = Quantitative highthroughput screen to assess conditional lethalithy of NOMO1 cells grown in RPMI1640 with untreated serum (RPMI+s) (AID 1963876); details: NOMO1 AML cells in RPMI+serum, CellTiter-Glo viability, 48 h; series mostly up to 45.8 µM; note: nearly all actives have a fitted effect of over 35% in size; note: potency is the fitted concentration of half-maximal effect;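 for viability: 100% = DMSO wells and 0% = empty wells without cells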
Outline: as §1

CS(=O)(=O)c1ccc(C(=O)Nc2ccc(Cl)c(-c3ccccn3)c2)c(Cl)c1
inactive: Potency [1] | Potency [2] | Potency [3] | Potency [4] | Potency [5] | Potency [6] | Potency [7] | activity (max response) [8] -0.792% | Potency [9]

O=C(OCC#CCSc1nnc(-c2cccc3ccccc23)o1)c1cc2ccccc2s1
inactive: Potency [1] | Potency [2] | Potency [3] | Potency [4] | Potency [5] | Potency [6] | Potency [10]

O=C(C=Cc1ccc(/C=C/C(=O)Nc2ccc(C3=NCCN3)cc2)cc1)Nc1ccc(C2=NCCN2)cc1
inactive: Potency [1] | Potency [2] | Potency [3] | Potency [4] | Potency [5] | Potency [6]

C[C@H](NCc1ccc2c(c1)nc(NC(=O)c1ccc(-c3cn[nH]c3)s1)n2CCc1ccccc1)C(C)(C)C
active: Potency [1] 6.62 µM | Potency [2] 5.9 µM | Potency [3] 11.8 µM | Potency [4] 11.8 µM | Potency [5] 9.35 µM | Potency [6] 0.469 µM | Potency [10] 0.526 µM | Potency [7] 0.0743 µM

CC1(C)SCCN(S(=O)(=O)c2ccc(OCC#CCO)cc2)[C@@H]1C(=O)NO
inactive: Potency [1] | Potency [2] | Potency [3] | Potency [4] | Potency [5] | Potency [6] | Potency [10] | Potency [7]

C#C[C@]1(O)CC[C@@H]2[C@@H]3CCc4cc(O)ccc4[C@H]3CC[C@@]21C
active: Potency [4] 16.6 µM | Potency [6] 14.8 µM | Potency [7] 11.8 µM
inactive: Potency [11]

C=C1C(=O)OC2C=C(C)CCC=C(C)CCC12 (centres undefined)
inactive: Potency [11]
active: Potency [7] 23.5 µM

C=CCc1cccc(C=NNC(=O)CN2CCN(Cc3ccccc3)CC2)c1O
active: Potency [1] 16.6 µM | Potency [2] 18.7 µM | Potency [3] 16.6 µM | Potency [4] 13.2 µM | Potency [5] 14.8 µM | Potency [6] 10.5 µM | Potency [10] 16.6 µM | Potency [7] 8.33 µM

CCOC(=O)[C@H](CCc1ccccc1)N[C@@H](C)C(=O)N1[C@@H](C(=O)O)C[C@H]2CCC[C@@H]21
active: Potency [1] 23.5 µM | Potency [2] 23.5 µM

CC=CC[C@@H](C)C(=O)[C@H]1C(=O)N[C@@H](C(C)C)C(=O)N(C)CC(=O)N(C)[C@@H](CC(C)C)C(=O)N[C@@H](C(C)C)C(=O)N(C)[C@@H](CC(C)C)C(=O)N[C@@H](C)C(=O)N[C@H](C)C(=O)N(C)[C@@H](CC(C)C)C(=O)N(C)[C@@H](CC(C)C)C(=O)N(C)[C@@H](C(C)C)C(=O)N1C
inactive: Potency [11]
active: Potency [10] 14.8 µM

C[C@]12CC[C@H](O)CC1=CC[C@@H]1[C@H]2CC[C@]2(C)C(c3cccnc3)=CC[C@H]12
inactive: Potency [1] | Potency [2] | Potency [3] | Potency [4] | Potency [5] | Potency [6] | Potency [10] | Potency [7]

COc1cc2c(cc1OC)C1CC(=O)C(CC(C)C)CN1CC2 (centres undefined)
inactive: Potency [1] | Potency [2] | Potency [3] | Potency [4] | Potency [5] | Potency [6] | Potency [10] | Potency [7] | activity (max response) [8] -1.87% | Potency [9]

CC(C)(C)NC(=O)[C@H]1CC[C@H]2[C@@H]3CC[C@H]4NC(=O)C=C[C@]4(C)[C@H]3CC[C@]12C
active: Potency [11] 2.35 µM | Potency [3] 10.5 µM | Potency [5] 11.8 µM
inactive: Potency [6] | Potency [10] | Potency [7] | Potency [9]

CN1C(C(=O)Nc2ccccn2)=C(O)c2ccccc2S1(=O)=O
active: Potency [11] 11.8 µM | Potency [3] 11.8 µM
inactive: Potency [9]

N#CC(=Cc1ccc(O)c(O)c1)C(=O)NCc1ccccc1
active: Potency [10] 20.9 µM
inactive: Potency [11]

CC1(C)[C@H]2CC[C@]3(C)[C@@H](C(=O)C=C4[C@@H]5C[C@@](C)(C(=O)O)CC[C@]5(C)CC[C@]43C)[C@@]2(C)CC[C@@H]1O
inactive: Potency [11] | Potency [4] | Potency [5] | Potency [6] | Potency [10] | Potency [7]

CCOc1cc(C=C2C(=O)N(c3ccccc3)N=C2C)cc(Cl)c1OCC(=O)OC
inactive: Potency [1] | Potency [2] | Potency [3] | Potency [4] | Potency [5]

COc1cc2nc(N3CCN(C(=O)C4COc5ccccc5O4)CC3)nc(N)c2cc1OC (centres undefined)
inactive: Potency [11] | Potency [4] | Potency [5] | Potency [6] | Potency [10] | Potency [7]

NC(=O)NN=Cc1ccc([N+](=O)[O-])o1
inactive: Potency [1] | Potency [2] | Potency [3] | Potency [4] | Potency [5] | Potency [6] | Potency [10] | Potency [7]

CC#CCn1c(N2CCC[C@@H](N)C2)nc2c1c(=O)n(Cc1nc(C)c3ccccc3n1)c(=O)n2C
inactive: Potency [1] | Potency [2] | Potency [3] | Potency [4] | Potency [5] | Potency [6] | Potency [10] | Potency [7] | Potency [9]

C=CC(=O)Nc1cc(NC(=O)c2ccc(C)c(NC(=O)c3ccno3)c2)cc(C(F)(F)F)c1
inactive: Potency [11] | Potency [3] | Potency [5] | Potency [6]
